Consider 56 compounds from PubChem BioAssay AID1440 (NMMLSC, 2008).

Among all 220,000 compounds or so, fewer than 10 were called active. Inconclusive results (about 92%) are left out. How the calls were made is not given here. Not all results are given here.

The target in this assay is Guanine nucleotide-binding protein G(o) subunit alpha (Homo sapiens) + Regulator of G-protein signaling 19 (Homo sapiens) (UniProt P09471+P49795). The experiment in a line: modulators of human RGS19-Gαo interaction – biochemical, multiplexed bead flow cytometry (AID 1440).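 Further: fluorescent Galpha o activated by aluminum fluoride binding bead-coupled RGS19.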 As to conditions: RGS19-Galphao binding, at 10 µM. (A flow cytometer gives signals particle by particle.)
Sequence of Guanine nucleotide-binding protein G(o) subunit alpha (Homo sapiens) + Regulator of G-protein signaling 19 (Homo sapiens) (P09471 whole entry, looked up): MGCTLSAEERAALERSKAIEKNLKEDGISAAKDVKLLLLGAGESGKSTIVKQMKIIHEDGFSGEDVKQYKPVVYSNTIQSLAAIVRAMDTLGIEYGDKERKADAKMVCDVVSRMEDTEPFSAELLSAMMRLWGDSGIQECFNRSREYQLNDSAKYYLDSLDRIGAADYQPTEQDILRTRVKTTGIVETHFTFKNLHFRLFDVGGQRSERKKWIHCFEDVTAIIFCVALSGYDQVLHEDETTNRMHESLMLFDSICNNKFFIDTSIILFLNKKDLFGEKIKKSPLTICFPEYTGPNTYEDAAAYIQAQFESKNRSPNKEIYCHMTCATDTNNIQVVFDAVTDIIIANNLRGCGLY
Sequence of Guanine nucleotide-binding protein G(o) subunit alpha (Homo sapiens) + Regulator of G-protein signaling 19 (Homo sapiens) (P49795 whole entry, looked up): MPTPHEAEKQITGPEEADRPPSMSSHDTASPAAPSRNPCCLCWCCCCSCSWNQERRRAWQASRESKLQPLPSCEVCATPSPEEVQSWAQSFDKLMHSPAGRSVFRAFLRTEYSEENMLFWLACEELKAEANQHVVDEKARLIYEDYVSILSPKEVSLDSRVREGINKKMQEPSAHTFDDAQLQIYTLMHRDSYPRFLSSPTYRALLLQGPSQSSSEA
Consider `O=C(c1ccccc1)N1CCCCCC1`, for which the binding response (% of control) turned out to be 58.2%.

Consider `O=C(NC1CCCC1)C1CCC(CNS(=O)(=O)c2cccs2)CC1` (stereo unspecified), for which the binding response (% of control) amounted to 88.8%.

As to `CCOC(=O)c1ccc(N2CN=C3SCC(=O)N3C2)cc1`, the binding response (% of control) was found to be 94.6%.

With `COc1ccc(-c2[nH]nc3c2C(c2ccsc2)C(C#N)=C(N)O3)cc1` (stereo unspecified), the binding response (% of control) stood at 80.2%.

For the compound `COc1ccccc1NC(=O)CSc1nnc(C2CCCCC2)n1C`, the binding response (% of control) turned out to be 50.3%.

Take `CC/C(Cc1ccccc1)=N/NC(=O)c1cccc(Br)c1`: the binding response (% of control) amounted to 130%.

For `COC(=O)c1c(CSc2cccc(C)c2)noc1C(=O)NCc1ccco1`, the binding response (% of control) came to 102%.

With `CC(C)COCC1CC2(CC(C)C(=O)CC2=O)C(=O)O1` (stereo unspecified), the binding response (% of control) worked out at 56.6%.

As for `CCc1nnc(NC(=O)COC(=O)CN2C(=O)c3ccccc3C2=O)s1`, the binding response (% of control) worked out at 62.2%.

Consider `COCCn1c(SCC(=O)c2ccc3c(c2)OCCO3)nnc1C(C)C`, for which the binding response (% of control) is 59.5%.

Turning to `Cc1onc(-c2c(Cl)cccc2Cl)c1C(=O)Nn1cnnc1`, the binding response (% of control) came out at 102%.

Regarding `CCc1ncc(C(=O)c2ccc(OC)cc2)n1C`, the binding response (% of control) stood at 108%.

Turning to `O=C(CN1CCCCCC1=O)OCc1ncc(-c2ccccc2)o1`, the binding response (% of control) turned out to be 96.5%.

Turning to `O=C1Nc2ccccc2/C1=C\c1cccn1-c1ccc(OC(F)(F)F)cc1`, the binding response (% of control) worked out at 63.3%.

With `Cc1ccc(C(=O)CSc2nc(N)cc(=O)[nH]2)cc1`, the binding response (% of control) turned out to be 64.8%.

In the case of `C/C(=N\NC(=O)CSc1nc2nc(C)cc(C)n2n1)c1ccccc1`, the binding response (% of control) worked out at 96.1%.

Turning to `O=C(NCCCCC(NC(=O)c1ccc([N+](=O)[O-])cc1)C(=O)O)c1ccc([N+](=O)[O-])cc1` (stereo unspecified), the binding response (% of control) was 95.5%.

Consider `CCOC(=O)Cn1nc(/C=C/c2ccc(C)cc2)ccc1=O`, for which the binding response (% of control) is -18.6%.

Turning to `COC(=O)c1sccc1-c1ccc(C(=O)Nc2ccccc2)o1`, the binding response (% of control) turned out to be 122%.

Consider `Cc1ccc(-c2cc(C(=O)OCC(=O)Nc3cc(C)on3)c3ccccc3n2)c(C)c1`, for which the binding response (% of control) was 81.7%.

On to `O=C(CSc1nc2ccccc2c(=O)n1CC1CCCO1)NCC1CCCO1` (stereo unspecified), for which the binding response (% of control) is 94.2%.

Consider `COC(=O)C(NC(=O)Nc1ccccc1OC)C(C)C` (stereo unspecified), for which the binding response (% of control) was 93.4%.

Turning to `CCOC(=O)C1=C(C)NC2=C(C(=O)c3ccccc32)C1c1cccnc1` (stereo unspecified), the binding response (% of control) came to 104%.

Take `CC(=O)Nc1ccc(OCC=C(Cl)Cl)cc1`: the binding response (% of control) came to 82.1%.

Consider `O=C(NCc1ccccc1)c1ccccc1OCC(=O)N1CCCCC1`, for which the binding response (% of control) came out at 38.1%.

For the compound `NC(=S)N/N=C1\CCSc2ccc(Cl)cc21`, the binding response (% of control) is 69%.

On to `Cc1ccc(S(=O)(=O)c2c(N)n(Cc3ccco3)c3nc4ccccc4nc23)cc1C`, for which the binding response (% of control) was found to be 92.1%.

Consider `Cc1ccc(C(=O)NNC(=O)C2CCN(Cc3ccccc3)CC2)cc1`, for which the binding response (% of control) was determined as 96.2%.

`CC1(C)C2CCC1(CS(=O)(=O)NCc1ccc(C(=O)O)cc1)C(=O)C2` (stereo unspecified): the binding response (% of control) was determined as 107%.

For the compound `C[C@H](NS(=O)(=O)c1ccccc1F)C(=O)OCC(=O)N1CCc2ccccc21`, the binding response (% of control) was determined as 106%.

In the case of `CC(=O)c1cc2c(cc1NS(=O)(=O)c1ccccc1)OCO2`, the binding response (% of control) was determined as 94.9%.

As for `Clc1ccc(Cc2noc(CN3CCN(c4ccccc4)CC3)n2)c(Cl)c1`, the binding response (% of control) was -14.4%.

Regarding `CC1(C)Cc2c(c(N3CCOCC3)nc3snc(N)c23)CO1`, the binding response (% of control) was 20.9%.

For the compound `O=S1(=O)C=CC(N2CCOCC2)C1` (stereo unspecified), the binding response (% of control) is 162%.

As for `CCC(=O)NCCc1cc2cc(C)c(C)cc2[nH]c1=O`, the binding response (% of control) came out at 96.3%.

For `Cc1noc(C)c1C(=O)Nc1cccnc1`, the binding response (% of control) stood at 77.2%.

As for `Cc1ccc(S(=O)(=O)N2CCSC2)cc1C`, the binding response (% of control) was determined as 113%.

With `COC(=O)Cc1c(C)nc2nc(-c3ccc(Cl)cc3)[nH]n2c1=O`, the binding response (% of control) was determined as 112%.

On to `CC(C)(C#N)NC(=O)c1ccco1`, for which the binding response (% of control) was 87.8%.

On to `Cc1cc2cc(CN(Cc3ccco3)C(=O)NCc3ccccc3)c(=O)[nH]c2cc1C`, for which the binding response (% of control) was 98.1%.

For the compound `COc1ccc(-c2nc(-c3ccccc3)nc(N3CCN(C)CC3)c2C#N)cc1`, the binding response (% of control) worked out at 114%.

Consider `O=S1(=O)CCN2C(Cc3ccc(SC(F)F)cc3)=CSC2=N1`, for which the binding response (% of control) worked out at 121%.

Turning to `Cc1ccc(Cl)c(NC(=O)COC(=O)c2ccccc2C(=O)c2ccc(Cl)c([N+](=O)[O-])c2)c1Cl`, the binding response (% of control) stood at 115%.

For the compound `CCCCN1c2ccccc2N(CCCO)c2cc(C)nnc21`, the binding response (% of control) was 99%.

On to `O=C(NCC(c1cccnc1)N1CCN(c2ccc(F)cc2)CC1)C1CCCCC1` (stereo unspecified), for which the binding response (% of control) stood at 104%.

In the case of `CC12CC(c3ccccc3O1)N(C(=O)c1ccco1)C(=O)N2c1ccccc1` (stereo unspecified), the binding response (% of control) was 95.1%.

Regarding `Cn1cnnc1SCC(=O)N1N=C2/C(=C/c3ccco3)CCCC2C1c1ccco1` (stereo unspecified), the binding response (% of control) turned out to be 61.5%.

Regarding `CC(NS(=O)(=O)c1cccc(Cl)c1)C(=O)Nc1ccc(-c2nc3ccccc3s2)cc1` (stereo unspecified), the binding response (% of control) was determined as 115%.

As to `Cc1nn(Cc2ccc(Cl)cc2)c(C)c1N`, the binding response (% of control) was determined as 8.58%.

With `CC(C)SCCCCOc1ccc2ccccc2c1`, the binding response (% of control) turned out to be 88.9%.

With `CCOC(=O)c1nnn(-c2nc(N3CCCC3)nc(N3CCCC3)n2)c1-c1ccccc1`, the binding response (% of control) is 112%.

Take `CN(C)S(=O)(=O)c1ccc(C(=O)Nc2nnc(SCc3ccccc3)s2)cc1`: the binding response (% of control) is -32.2%.

Regarding `Cc1cc(C)n(C2CCCCC2OC(=O)c2ccccc2)n1` (stereo unspecified), the binding response (% of control) stood at 110%.

`CC1CN(S(=O)(=O)c2cccc(-c3cn4ccccc4n3)c2)CC(C)O1` (stereo unspecified): the binding response (% of control) came to 105%.

With `O=C(CSc1nnc(COc2ccc(Cl)cc2)o1)N1c2ccccc2CCc2ccccc21`, the binding response (% of control) turned out to be 98.2%.

Take `COc1ccc(Cc2nc3ccc(S(N)(=O)=O)cc3[nH]2)cc1OC`: the binding response (% of control) was found to be 56.5%.
